PubChem BioAssay AID1851 (National Center for Advancing Translational Sciences (NCATS), 2009)
“And” between values parts separate entries of the source, which are not always exact repeats. Equal entries are not always repeated. About 2,600 (16%) of roughly 16,000 compounds were called active. Inconclusive results (about 20%) are left out. Calls follow the shape of the dose curve; as a rule, active = well fitted curve in the direction sought with a large enough effect; inconclusive = small, poorly fitted or top-dose-only effect, or effect the other way; inactive = no such curve, though single readings can be large or run the other way. The list is a sample of the results.

Each compound was assayed against Cytochrome P450 2D6 (Homo sapiens) (UniProt P10635) (assay: Cytochrome panel assay with activity outcomes). Conditions: recombinant CYP, pro-luciferin dealkylation, luminescence, p450-cyp2d6; series mostly up to 57.1 µM.
% is scaled to controls: 0 for no effect and ±100 for the full control effect.

Sequence of Cytochrome P450 2D6 (Homo sapiens) (P10635 whole entry, looked up): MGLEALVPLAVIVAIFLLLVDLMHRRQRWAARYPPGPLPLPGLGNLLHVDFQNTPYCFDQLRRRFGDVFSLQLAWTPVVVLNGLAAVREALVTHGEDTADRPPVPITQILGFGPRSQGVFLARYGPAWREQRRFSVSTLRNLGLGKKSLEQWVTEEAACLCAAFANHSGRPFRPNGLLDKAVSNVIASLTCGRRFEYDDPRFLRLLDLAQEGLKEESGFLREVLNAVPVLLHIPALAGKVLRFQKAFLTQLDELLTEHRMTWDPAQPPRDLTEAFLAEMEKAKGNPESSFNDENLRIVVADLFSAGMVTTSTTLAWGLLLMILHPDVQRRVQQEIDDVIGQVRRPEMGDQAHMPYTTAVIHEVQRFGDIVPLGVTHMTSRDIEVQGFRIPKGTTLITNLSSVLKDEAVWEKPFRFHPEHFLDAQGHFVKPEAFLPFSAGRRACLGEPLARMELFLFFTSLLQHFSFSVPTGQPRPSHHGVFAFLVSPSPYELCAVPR

Structure (SMILES)	activity, negative = inhibition	AC50
O=C(Oc1ccccc1N1C(=O)C2CCCCC2C1=O)c1ccccc1 (stereo not drawn)	–	inactive
O=C(CNS(=O)(=O)c1ccc(Br)s1)N1CCC(N2CCCCC2)CC1	–	12.6 µM (active)
O=C(Oc1oc(-c2ccco2)nc1C=Nc1ccc(Cl)cc1)c1ccco1	–	inactive
C/C(=N\NC(=O)c1ccncc1)c1ccc2ccccc2c1O	-2.13% [at 11.4 µM] (inactive)	–
Cc1ccc(N=Nc2c(=O)[nH]n3c(C)cc(C)nc23)cc1	–	inactive
CC(C)C(NC(=O)C1CCCCC1)C(=O)NC1CCN(Cc2ccccc2)CC1 (stereo not drawn)	–	inactive
CCCCCn1c(CN2CCN(c3cc(Cl)ccc3C)CC2)nc2c1c(=O)[nH]c(=O)n2C	–	8.91 µM (active)
Cc1cc(C)c(S(=O)(=O)Nc2cccc(C(F)(F)F)c2)c(C)c1	–	inactive
Cn1cc(C(=O)c2ccc(Cl)cc2Cl)cc1C(=O)O	–	inactive
Nc1cc(S(=O)(=O)O)cc2ccc(S(=O)(=O)O)cc12	-8.48% [at 11.4 µM] (inactive)	–
Cc1ccc2c(c1)N[C@H](c1ccc(C(=O)O)cc1)c1cccn1-2	-2.93% [at 11.4 µM] (inactive)	–
O=C(N/N=C/c1ccc(Br)s1)c1ccccc1[N+](=O)[O-]	–	inactive
c1ccc2sc(SCN(C3CCCCC3)C3CCCCC3)nc2c1	–	1.58 µM (active)
CCOc1cc(NC(=O)c2ccccc2[N+](=O)[O-])c(OCC)cc1NC(=O)CC(C)C	–	inactive
Fc1ccc(COc2ccc(Br)cc2CNCc2ccncc2)cc1	–	0.126 µM (active)
CCOC(=O)c1sc(NC(=O)CSc2nc(C)cc(C)c2C#N)c(C#N)c1C	–	inactive
CC(C)(Oc1ccc([C@@H]2CC2(Cl)Cl)cc1)C(=O)O	–	inactive
CCCC(C(=O)OCCN(CC)CC)(c1ccccc1)c1ccccc1	–	63.1 nM (active) and 15.8 nM (active)
Cn1c(=O)c(-c2ccc(F)cc2)nc2cnc(Oc3ccccc3)nc21	–	inactive
O=C1NCN(c2ccccc2)C12CCN(CCCC(c1ccc(F)cc1)c1ccc(F)cc1)CC2	–	10 µM (active) and 1.58 µM (active)
COc1ccc(C(=O)Nc2cccc(/C(C)=N/NC(=O)c3ccc([N+](=O)[O-])cc3)c2)cc1OC	–	inactive
COCCn1c(=O)c(CCc2ccccc2)nc2cnc(Oc3cccc(Cl)c3)nc21	–	inactive
COC(=O)c1c(C)nc2ccccc2c1C(=O)O	–	inactive
COc1ccc2[nH]cc(CCNc3ncnc4ccc(-c5ccccc5CN(C)C)cc34)c2c1	–	10 µM (active)
COC(=O)c1ccccc1NC(=O)CSc1nnc(C(CO)NC(=O)c2ccccc2Cl)n1C (stereo not drawn)	–	inactive

Structure (SMILES)	activity, negative = inhibition	AC50
C[N+](C)(N)Cc1csc(-c2ccc(Cl)cc2)n1	-18.9% [at 11.4 µM] (inactive)	–
COc1cccc(Cn2c(=O)c(-c3cn(C)c4ccccc34)nc3cnc(OC)nc32)c1	–	inactive
COc1ccc(Cc2ccccc2C(=O)O)c2ccccc12	11.8% [at 11.4 µM] (inactive)	–
COCCN(CCOC)S(=O)(=O)c1ccc(C(=O)Nc2nc(C)c(C(C)=O)s2)cc1	–	inactive
O=C(O)C[n+]1ccccc1	-8.09% [at 11.4 µM] (inactive)	–
CC(C)C(=O)Nc1ccc(C(=O)NNC(=O)C(c2ccccc2)c2ccccc2)cc1	–	inactive
COc1cccc(-c2ccc3ncnc(NCc4cccnc4)c3c2)c1	–	10 µM (active)
CC1(C)N=C(N)N=C(N)N1c1cccc(CSc2ccccc2)c1	–	0.251 µM (active)
CCOc1c2ccc(C(=O)NCCc3cccs3)cc2nn1CC	–	2.24 µM (active)
COc1ccc2c(C=Nc3c(C)n(C)n(-c4ccccc4)c3=O)c(O)n(Cc3ccco3)c(=O)c2c1	–	inactive
O=C(c1ccco1)N1CCC2(CC1)CN(c1cccc(-c3ccccc3)c1)C2	–	inactive
COc1ccccc1-c1cncnc1N1CCN(C)CC1	–	25.1 µM (active)
N[C@H](C(=O)O)[C@H](O)C(=O)O	–	inactive
COc1ccc(-c2[nH]c(-c3ccc(C(=O)O)cc3)nc2-c2ccccc2)cc1	–	inactive
Cc1ccc(N(CC(N)=O)C2SC(=O)N(Cc3cccc(C(=O)O)c3)C2=O)cc1 (stereo not drawn)	–	inactive
Cc1cc(S(=O)(=O)NCCN(C)C)c(C)s1	–	inactive
COC(=O)[C@@]1(Cc2ccccc2)[C@H]2c3cc(C(=O)N4CCCC4)n(CC4CC4)c3C[C@H]2CN1C(=O)c1ccccc1	–	inactive
COc1ccc(Cc2nnc(NC(=O)Cn3cnc4c3c(=O)n(C)c(=O)n4C)s2)cc1OC	–	inactive
O=C(N[C@@]1(C(=O)O)C[C@@H]1c1ccccc1)c1ccccc1	11.3% [at 11.4 µM] (inactive)	–
CN(Cc1ccccc1)c1nc(-c2ccc([N+](=O)[O-])cc2)nc2ccccc12	–	inactive
Cn1cccc1C(=O)C(=O)Nc1cccc(Cl)c1Cl	–	inactive
COc1ccc(CNc2ncncc2-c2ccccc2C)c(OC)c1	–	12.6 µM (active)
COCC(=O)N1CCC2(CCCN(Cc3ccccc3OC)C2)CC1	–	inactive
COc1ccc(-c2ccc3c(n2)CCCN3C[C@H](O)CN2CCCc3nc(-c4ccc(Br)cc4)ccc32)cc1	-3.82% [at 11.4 µM] (inactive) and -13% [at 11.4 µM] (inactive)	–

Structure (SMILES)	activity, negative = inhibition	AC50
[O-][N+](CCO)(CCO)c1ncnc2nc[nH]c12	-0.262% [at 11.4 µM] (inactive)	–
CCOC(=O)c1c(C)n(C)c2ccc(OC)c(NS(=O)(=O)c3ccc(Cl)s3)c12	–	inactive
CC(C)c1ccc2c(c1)CC[C@H]1[C@@](C)(CN)CCC[C@@]21C	–	1.26 µM (active)
CCC(=O)c1ccc(OCC(O)CN(CCc2ccccc2)Cc2ccccc2)cc1 (stereo not drawn)	–	1 µM (active)
C=CCn1c(SCC(=O)Nc2ncc(Cc3ccc(Br)cc3)s2)nnc1-c1ccncc1	–	inactive
CC(C)OC(=O)c1cc2ccccc2oc1=O	–	inactive
CCOc1ccc(NC(=O)CCNS(=O)(=O)c2ccc3c(c2)c(=O)n(C)c(=O)n3C)cc1	–	inactive
Cc1ccc(-n2nc(C)c3c2OC(N)=C(C#N)C3c2ccco2)cc1 (stereo not drawn)	–	inactive
CNc1ncnc2c1ncn2[C@H]1C[C@@H](OP(=O)(O)O)[C@H](COP(=O)(O)O)O1	–	inactive
COc1cccc(-c2ccc3ncnc(NCc4cccs4)c3c2)c1	–	10 µM (active)
CC(C)=CCC/C(C)=C/CO/N=C1/C[C@@H](O)[C@@H](O)[C@@H]2[C@@H]3C(=O)N(Cc4ccc5c(c4)OCO5)C(=O)[C@H]3CC[C@H]12	-10.1% [at 11.4 µM] (inactive)	–
CON1C(=O)C(=O)N(OC)C(C)(C)C1C (stereo not drawn)	–	inactive
O=c1cnc2cnc(Nc3ccccc3)nc2n1C1CC1	–	inactive
O=C(O)/C=C\[C@H](O)c1ccc(Cl)cc1	–	inactive
CN(C(=O)CC(NC(=O)c1ccccc1)(c1ccccc1)c1ccccc1)c1ccccc1	–	inactive
CCNc1nc(Oc2c(Cl)cccc2Cl)cc(C(F)(F)F)n1	–	inactive
Cc1o[nH]c(=O)c1CC[C@H](N)C(=O)O	–	inactive
COC(=O)[C@@]1(Cc2ccc(F)cc2)[C@H]2c3cc(C(=O)N4CCCC4)n(Cc4ccc(OC(F)(F)F)cc4)c3C[C@H]2CN1C(=O)c1ccccc1	–	inactive
O=[N+]([O-])c1ccc2nc(-c3ccc(Cl)cc3)n(OCc3ccccc3)c2c1	–	inactive
COc1ccc(C(C(=O)NC2CCCCC2)N(C(=O)CCCC(=O)Nc2ccccn2)c2ccc3c(c2)OCCO3)cc1 (stereo not drawn)	–	inactive
COCCCNC(=O)CCC(=O)Nc1ccc2nc(N3CCOCC3)cc(C)c2c1	–	inactive
NCCCCNCCCN	–	inactive
CCC(=O)N[C@@H]1Cc2ccccc2[C@@H](c2ccccc2)C1	–	inactive
Cc1noc(C)c1C(=O)N1CCC2(CCCN(C(=O)Nc3cccc(F)c3)C2)CC1	–	inactive
Clc1ccc(-c2ccnc(Oc3cc(Cl)ccc3Cl)n2)cc1	–	inactive

Structure (SMILES)	activity, negative = inhibition	AC50
CCOc1ccc(-n2c(N)c(C(=O)NCc3cccnc3)sc2=S)cc1	–	inactive
Cc1ccc(S(=O)(=O)N[C@@H]2COC(=O)C/C=C\[C@H](C)COC(=O)N[C@@H](C)C(=O)C/C=C\[C@H]2C)cc1	2.75% [at 11.4 µM] (inactive)	–
COc1cc(-c2ccc(N=Nc3ccc4c(S(=O)(=O)O)cc(S(=O)(=O)O)c(N)c4c3O)c(OC)c2)ccc1N=Nc1ccc2c(S(=O)(=O)O)cc(S(=O)(=O)O)c(N)c2c1O	–	inactive
CCCCCCCCN[C@@H](C)[C@H](O)c1ccc(SC(C)C)cc1	–	1 µM (active)
Cc1cc(C)c(C#N)c(Oc2ccccc2)n1	–	inactive
c1csc(CNc2ccnc(-c3ccoc3)n2)c1	–	3.16 µM (active)
CCN(CC)CCOC(=O)c1cc(Cl)c(N)cc1OC	–	15.8 µM (active)
CC(C)CN1CCC2(CC1)CCN(C(=O)c1cc(C(F)(F)F)cc(C(F)(F)F)c1)CC2	–	inactive
Cc1ccc(Oc2nnc(-c3ccccc3)cc2C#N)cc1	–	inactive
COCC(=O)Nc1ccc(-c2cn3cccnc3n2)cc1	–	inactive
CC(=O)Nc1cc(C(F)(F)F)ccc1Oc1cccc(Br)c1	–	10 µM (active)
C=CC[C@@H]1C=C[C@@H](O/N=C\c2ccc(C(=O)N3[C@H](c4ccc(C)cc4)[C@@H](C)CC[C@H]3C(=O)OC)cc2)[C@@H](CO)O1	5.48% [at 11.4 µM] (inactive)	–
O=C(NCCCN1CCOCC1)c1cc2c(s1)CSC2	–	1.26 µM (active)
CNc1nc(Cl)nc(NC(C)(C)C)n1	–	inactive
COc1ccccc1CN1CC[C@@]2(CCCN(C(=O)c3cccn3C)C2)C1	–	0.316 µM (active)
COc1cccc(-c2[nH]nc3c2C(c2ccc(C)o2)C(C#N)=C(N)O3)c1 (stereo not drawn)	–	inactive
CS/C(N)=N/N=C/c1ccc([N+](=O)[O-])cc1	–	inactive
CC(C)=CCC/C(C)=C/CO/N=C1/C[C@@H](O)[C@@H](O)[C@@H]2[C@@H]3C(=O)N(Cc4ccccc4)C(=O)[C@H]3CC[C@@H]12	15% [at 11.4 µM] (inactive)	–
CCCC[C@@H]1C[C@H]1C(NC(=O)c1ccc(-c2ccccc2)cc1)c1ccc(-c2ccccc2)cc1 (stereo partly drawn)	–	inactive
C[C@](O)(c1ccccc1)c1nccc2ccccc12	-11.5% [at 11.4 µM] (inactive)	–
Cc1ccc(C)c(Nc2nc3nonc3nc2N2CCOCC2)c1	–	inactive
O=c1c(-c2ccc(Cl)cc2)nc2cnc(N3CCOCC3)nc2n1C1CC1	–	inactive
O=S(=O)(c1ccccc1)N1CCC2(CCCN(Cc3nccs3)C2)CC1	–	inactive
